# From PubChem BioAssay (NCATS)
# Inconclusive results are not listed. Values without a mark were called inactive. The source made the active and inactive calls. Calls come from the whole dose curve; as a rule, active = well fitted inhibition curve with a large enough effect; inconclusive = small, poorly fitted or top-dose-only effect; inactive = flat fitted curve, though single readings scatter.
# Key:
# [1] = system: CRL-7250; assay: Cytotoxic Profiling of Annotated Libraries Using Quantitative High-Throughput Screening (AID 1296008); settings: Five cell lines viability, CellTiter-Glo ATP luminescence, 48-72 h; max response: active compounds read low; note: nearly all actives have a fitted effect of over 60% in size
# Outline: (§1)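 Cytotoxicity was measured as CellTiter-Glo ATP luminescence, read after 10 min at room temperature. Compound treatment of the cells lasted 48 or 72 hr at 37 degrees Celsius in a qHTS format.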
# [2] = system: HEK293; assay: as above; settings: Five cell lines viability, CellTiter-Glo ATP luminescence, 48-72 h; max response: active compounds read low
# Outline: as §1
# % is set by controls: 0 for no effect and ±100 for the full control effect; potency is the fitted concentration of half-maximal effect.
compound,measurement,setting,value
Cc1c(F)cc(C(=O)NC2CC2)cc1-c1c(F)cn2c(C(C)(C)C)nnc2c1F,max response,[1],-14.4%
same,max response,[2],-22.1%
COCCOc1cnc2ccn([C@H](C)c3nnc4c(F)cc(-c5cnn(C)c5)cn34)c(=O)c2c1,outcome,[1],inactive
same,max response,[2],1.47%
Cc1cc2c(F)c(Oc3ncnn4cc(OCC(C)O)c(C)c34)ccc2[nH]1 (centres undefined),max response,[1],-24.6%
same,Potency,[2],5.8 µM (active)
CC1(C)CC[C@]2(C(=O)O[C@@H]3O[C@H](CO)[C@@H](O)[C@H](O)[C@H]3O)CC[C@]3(C)C(=CCC4[C@@]5(C)C[C@@H](O)[C@H](O)C(C)(C)C5[C@H](O)C[C@]43C)[C@@H]2[C@@H]1O (some centres undefined),outcome,[1],inactive
same,max response,[2],1.53%
O=C1CCC(=O)N(O)CCCCCNC(=O)CCC(=O)N(O)CCOCCNC(=O)CCC(=O)N(O)CCCCCN1,max response,[1],-5.63%
same,max response,[2],1.01%
CC1=CC(=O)CC(C)(C)[C@@]1(O)CC[C@@H](C)O[C@@H]1O[C@H](CO)[C@@H](O)[C@H](O)[C@H]1O,max response,[1],0.369%
same,max response,[2],-2.25%
COc1cc(C(=O)NC2CCN(C)CC2)ccc1Nc1ncc2c(n1)N(C1CCCC1)CC(F)(F)C(=O)N2C,Potency,[1],2.31 µM (active)
same,Potency,[2],0.0146 µM (active)
Cc1ccc(NC(=O)c2ccc(CN3CC[C@H](N(C)C)C3)c(C(F)(F)F)c2)cc1Nc1nccc(-c2cncnc2)n1,max response,[1],-22.1%
same,Potency,[2],5.63 µM (active)
COC(=O)c1cc(OC)c(O[C@@H]2O[C@@H](C)[C@H](O)[C@@H](O)[C@H]2O)c(OC)c1,outcome,[1],inactive
same,max response,[2],-6.73%
COc1cc(-c2ncn(/C=C\C(=O)OC(C)C)n2)cc(C(F)(F)F)c1,Potency,[1],4.11 µM (active)
same,Potency,[2],0.259 µM (active)
CCCn1c(=O)c2[nH]c(-c3ccc(OCC(=O)O)cc3)nc2n(CCC)c1=O,max response,[1],3.25%
same,max response,[2],-2.68%
CCOCCn1nc(CC)c2nc(N3CCC(C(=O)O)CC3)nc(Nc3cc(C)ccn3)c21,max response,[1],-0.41%
same,max response,[2],-20%
C/C1=C\CCC(C)CCO[C@@H]2O[C@H](CO[C@@H]3OC[C@H](O)[C@H](O)[C@H]3OC1=O)[C@@H](O)[C@H](O)[C@H]2O (some centres undefined),max response,[1],-2.22%
same,max response,[2],2.77%
CCC(=O)O[C@H]1C(C)(C)[C@H]([C@@H](O)C(=O)OC)[C@]2(C)C(=O)[C@@]1(O)[C@H]1O[C@]13C1CC(=O)O[C@@H](c4ccoc4)[C@]1(C)CCC32 (some centres undefined),max response,[1],0.287%
same,max response,[2],-1.59%
COc1cc(Br)c(S(=O)(=O)Nc2ccc(C(F)(F)F)c(O[C@@H]3CCN(C)C3)c2)cc1OC,max response,[1],-0.0326%
same,max response,[2],-36.5%
COc1ccc(CNC(=O)c2sc3nc(C)cc(C)c3c2N)cc1,max response,[1],-0.266%
same,max response,[2],-0.378%
O=C(Nc1ccccc1-c1cn2c(CN3CCNCC3)csc2n1)c1ccc2ccccc2n1,outcome,[1],inactive
same,max response,[2],-4.98%
O=C(Nc1ccccc1)N1CCN(Cc2ccc3ccccc3n2)CC1,outcome,[1],inactive
same,max response,[2],-11%
CC(C)CC1NC(=O)C2CC3(O)c4ccccc4NC3N2C1=O (centres undefined),max response,[1],-2.34%
same,max response,[2],2.06%
CC(C)C(C(=O)N(C)C(C)C(N)=O)N(C)C(=O)C1CCCN1C(=O)/C=C/C=C/C(O)C(C)O (centres undefined),outcome,[1],inactive
same,max response,[2],4.88%
CN1CCN(C2CCC(n3cc(-c4ccc(Oc5ccccc5)cc4)c4c(N)ncnc43)CC2)CC1 (centres undefined),Potency,[1],5.8 µM (active)
same,Potency,[2],18.4 µM (active)
Cc1cc(NC(=O)Nc2ccc(F)c(F)c2)n(-c2ccccc2)n1,max response,[1],4.98%
same,max response,[2],-2.17%
C=C1C(=O)O[C@H](CCC)[C@H]1C(=O)O,max response,[1],3.05%
same,max response,[2],-3.38%
O=C(O)C1CN(Cc2ccc(-c3nc4cc(Cc5ccccc5F)ccc4s3)c(F)c2)C1,max response,[1],1.29%
same,max response,[2],-0.852%
C=C[C@@](C)(O)CC/C=C(\C)C(=O)O[C@@H]1[C@@H]2O[C@]2(C)[C@H]2[C@H](O[C@@H]3O[C@H](CO)[C@@H](O)[C@H](O)[C@H]3O)OC=C[C@@]12O,max response,[1],-6.64%
same,max response,[2],0.966%
NC(=O)c1cnc(NCCc2ccc(O)c(Cl)c2)nc1NCc1ccccc1,Potency,[1],7.31 µM (active)
same,Potency,[2],6.51 µM (active)
C=CC(=O)Nc1cccc(CN2C(=O)N(c3c(Cl)c(OC)cc(OC)c3Cl)Cc3cnc(NCCCCN(CC)CC)nc32)c1,Potency,[1],10.3 µM (active)
same,Potency,[2],16.4 µM (active)
